PubChem BioAssay AID686948 (National Center for Advancing Translational Sciences (NCATS), 2013)
Calls of active or inactive are those of the source. Calls follow the shape of the dose curve; as a rule, active = well fitted inhibition curve with a large enough effect; inactive = flat fitted curve, though single readings scatter.

Target: Tyrosine-protein kinase Yes (Homo sapiens) (UniProt P07947)
Experiment: qHTS for small molecule inhibitors of Yes1 kinase: Confirmatory screen on the cherrypicks
Conditions: Recombinant Yes1, ADP-Glo luminescence, poly(E4Y) substrate
From the text: The Src family of non-receptor protein tyrosine kinases contains nine members, including Yes1, Src, Fyn, Lyn, and […]. These kinases have important roles in a variety of cellular functions, such as cell proliferation, survival, and differentiation. Src, the most well characterized member of this family, has been previously identified as a proto-oncogene. […] In melanoma, it has been shown that Yes1, and not other family members, such as Src, is functionally involved in the malignant phenotype. Additionally, a recent study examining the downregulation of Yes1 by shRNA found significant effects on cell survival/growth for basal-like and Her2-positive breast cancers. Despite the potential for Yes1 to be a target for the above-described cancers, there are very few reports on the identification of potent and selective inhibitors of Yes1 kinase. Antagonists of Yes1 would further elucidate Yes1 biology and help to confirm whether Yes1 is a viable target for therapeutic intervention in a variety of cancers. A compound that inhibits Yes1 could be important for the treatment of various cancers in which Yes1 is highly expressed and can also be used as a tool compound to help further elucidate Yes1 biology. To that end, we have developed a sensitive HTS biochemical assay for Yes1 activity. This assay was screened against several small compound libraries to look for modulators of activity. Inhibition is the desired output for this assay. NIH Molecular Libraries Probe Production Centers Network [MLPCN] NIH Chemical Genomics Center [NCGC] MLPCN Grant: MH084681
Two microliter of Yes1 enzyme (columns 1-2, 5-48; Millipore, Billerica, MA) are dispensed into Greiner, white solid-bottom 1536-well assay plates; columns 3 and 4 receive buffer without Yes1 as a control for maximum inhibition. Compounds (23 nL) are then transferred via Kalypsys pin tool equipped with 1536-pin array (10 nL slotted pins, V&P Scientific, San Diego, CA). The library compounds are in columns 5-48 and columns 1-4 serve as controls with DMSO in columns 1, 3 and 4 and 10 mM 1:3 fold serial of dasatinib in column 2. Following addition of compound and a 20 minute incubation, 1 uL of substrate (ATP and poly-E4Y from Sigma-Aldrich, St. Louis, MO) is added, and the biochemical reaction is allowed to progress for 60 minutes at room temperature. The production of ADP is then quantified by the ADP-Glo Kit (Promega, Madison, WI). First, 2 uL of the first kit reagent is added, and the reaction is incubated for 45 minutes; then, 4 uL of the second kit reagent are added and the reaction is incubated for 30 minutes at which time the luminescence is read on a Viewlux plate reader (Perkin-Elmer, Waltham, MA). The final concentration of reagents in the reaction are 4 nM Yes1, 0.1 mM ATP, 100 uM EGTA, 10 mM MgCl2, 0.3 mg/mL poly(E4Y), 50 mM Tris pH 7.5, 1 mM DTT, 150 mM NaCl, 0.01% Brij-35, and 5% glycerol. Data are normalized to DMSO-treated control columns with (maximum signal) and without (minimum signal) enzyme.

Sequence of Tyrosine-protein kinase Yes (Homo sapiens) (P07947 whole entry, looked up): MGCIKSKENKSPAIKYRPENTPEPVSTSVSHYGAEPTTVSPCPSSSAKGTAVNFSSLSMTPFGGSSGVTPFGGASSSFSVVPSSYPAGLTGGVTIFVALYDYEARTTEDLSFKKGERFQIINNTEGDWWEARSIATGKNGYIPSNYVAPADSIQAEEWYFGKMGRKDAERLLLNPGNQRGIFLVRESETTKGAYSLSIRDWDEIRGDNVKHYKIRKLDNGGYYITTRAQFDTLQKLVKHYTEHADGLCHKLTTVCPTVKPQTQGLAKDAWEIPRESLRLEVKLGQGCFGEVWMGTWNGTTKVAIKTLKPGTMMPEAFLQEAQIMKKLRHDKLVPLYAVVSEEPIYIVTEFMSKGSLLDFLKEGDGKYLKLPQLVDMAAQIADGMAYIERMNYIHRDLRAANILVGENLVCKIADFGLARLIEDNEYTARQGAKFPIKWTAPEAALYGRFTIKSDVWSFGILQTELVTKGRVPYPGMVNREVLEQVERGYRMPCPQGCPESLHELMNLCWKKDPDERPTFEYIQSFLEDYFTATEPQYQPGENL

## CC(NCc1ccc2c(c1)nc(NC(=O)c1ccc(-c3cn[nH]c3)s1)n2CC(C)(C)O)C(C)(C)C (stereo unspecified)
  Potency: 1.7 nM (active)

## CC(C)Oc1cc(Nc2nc(N[C@@H](C)c3ccc(F)cn3)ncc2Cl)[nH]n1
  Potency: 39.1 nM (active)

## NC(=O)Nc1cc(-c2ccc(CN3CCOCC3)c(F)c2)sc1C(=O)N[C@H]1CCCNC1
  Potency: 1.7 nM (active)

## CCN(CC)CCOc1ccc(Nc2ncc3cc(-c4c(Cl)cccc4Cl)c(=O)n(C)c3n2)cc1
  Potency: 0.4 nM (active)

## Cc1ccc(C(=O)Nc2cccc(C(F)(F)F)c2)cc1-c1ccc2nc(NCCN3CCOCC3)ncc2c1
  Potency: 0.7 nM (active)

## CN1CCC(CNc2ccc3ncc(-c4cccc(OC(F)(F)F)c4)n3n2)CC1
  Potency: 2770 nM (active)
